# nsP2pro primary: CHIKV nsP2 protease inhibition, primary qHTS; Potency, µM (top dose mostly 24.9 µM), for the others: at the top dose activity change, negative = inhibition, most hits filed as inhibitors; AID 1964107; actives 1.1% (n = 31,000); FRET peptide cleavage, nsP2pro, fluorescence 1 h; Q8JUX6; also: nearly all actives have a fitted effect of over 60% in size
#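 FRET cleavage of 2.5 uM peptide 2 by 150 nM CHIKV protease domain at pH 8.0 (Tris, Tween 20). Compounds at 7 concentrations (up to 25 uM) preincubated 15 min. Fluorescence read after 1 h at room temperature.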
# nsP2 cell sec: inhibits CHIKV nsP2 protease in cells | AID 1964100 | shares compounds with nsP2pro primary | cell-based CHIKV nsP2 protease reporter assay | Potency, µM (series often up to 51.1 µM), without a hit: at the highest dose activity change, negative = inhibition, most hits filed as inhibitors | actives 10% (n = 450); also: nearly all actives have a fitted effect of over 70% in size
# NSP2 full ctr: selectivity test for CHIKV nsP2 protease inhibitors: full-length NSP2; shares compounds with nsP2pro primary; Full-length CHIKV NSP2 protease enzymatic counterscreen; actives 39% (n = 410); Potency, µM (titrated, usually from 50.7 µM), for inactives: at the highest dose activity change, negative = inhibition, usual class: inhibitors; also: nearly all actives have a fitted effect of over 65% in size
# Furin counter: inhibits human furin in a CHIKV nsP2 protease selectivity counterscreen; Recombinant human furin enzymatic counterscreen, fluorogenic substrate; Potency, µM (series often up to 50.6 µM), inactives show at the highest dose activity change, negative = inhibition, most hits filed as inhibitors; shares compounds with nsP2pro primary; actives 6% (n = 410)
# nsP2 NS23 pep: nsP2pro inhibition on native NS2/3 peptide substrate | Potency, µM (series often up to 51 µM), for the others: top-dose activity change, negative = inhibition, hits mostly inhibitors | shares compounds with nsP2pro primary | Purified CHIKV nsP2 protease, endogenous NS2/3 peptide cleavage | actives 34% (n = 410); also: nearly all actives have a fitted effect of over 55% in size
# Papain counter: papain protease inhibition, counterscreen for nsP2pro inhibitors; Potency, µM (series often up to 51 µM), inactives show top-dose activity change, negative = inhibition, usual class: inhibitors; AID 1964104; purified papain protease activity, enzymatic inhibition; actives 5% (n = 410); shares compounds with nsP2pro primary
# Target sequence (P00784 whole entry, looked up): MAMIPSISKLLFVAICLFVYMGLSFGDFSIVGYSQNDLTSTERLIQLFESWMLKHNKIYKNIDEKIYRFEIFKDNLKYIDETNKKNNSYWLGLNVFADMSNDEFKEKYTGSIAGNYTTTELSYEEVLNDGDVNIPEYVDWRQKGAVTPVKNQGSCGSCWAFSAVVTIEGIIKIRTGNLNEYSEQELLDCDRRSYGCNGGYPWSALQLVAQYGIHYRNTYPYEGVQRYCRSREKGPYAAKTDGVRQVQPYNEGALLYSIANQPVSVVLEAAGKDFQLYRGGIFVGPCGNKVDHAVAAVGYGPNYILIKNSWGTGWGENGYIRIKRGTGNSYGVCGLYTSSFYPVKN
# nsP2pro confirm: CHIKV nsP2 protease inhibition, confirmatory qHTS; shares compounds with nsP2pro primary; CHIKV nsP2 protease enzymatic activity, qHTS; Potency, µM (series often up to 25.5 µM), for inactives: at the top dose activity change, negative = inhibition, hits mostly inhibitors; actives 43% (n = 410); also: nearly all actives have a fitted effect of over 75% in size
# HCV NS3 4A cs: inhibits HCV NS3/4A protease in an nsP2pro selectivity counterscreen; AID 1964106; Potency, µM (highest dose often 50.9 µM), actives largely listed as inhibitors; actives 20% (n = 410); shares compounds with nsP2pro primary; HCV NS3/4A protease biochemical counterscreen; also: nearly all actives have a fitted effect of over 55% in size
# An asterisk follows results filed as active; i = inactive; ? = inconclusive; [ ] = another dose, or the depositor's remark. Many of the other results were omitted from the sample, so hits are more common in it than they were. Calls follow the shape of the full dose curve. % is scaled to controls: 0 for no effect and ±100 for the full control effect; potency is read from the fitted curve at half-maximal effect.
SMILES,nsP2pro primary,others
CC(C)(C)OC(=O)N[C@@H](Cc1ccc(OS(=O)(=O)c2cccc3cnccc23)cc1)C(=O)N1CCCN(C(=O)OC(C)(C)C)CC1,i,
Cc1cnc(C(=O)N2C[C@H]3OC(=O)N(CCc4cccc(Cl)c4)[C@H]3C2)[nH]1,-8%,
N#Cc1cccc(-c2csc(N3CCC(C(N)=O)CC3)n2)c1,1%,
Cc1cnc(-c2ccccc2C(C)C)nc1N(C)Cc1ccc(-c2cccnc2)cc1,i,
Cc1cnc(-c2ccccc2)n1C1CCCN(S(=O)(=O)c2ccccc2)C1 (stereo not drawn),i,
O=S(=O)(c1ccc2c(c1)OCCO2)N1CCN(S(=O)(=O)c2cccc(Cl)c2F)CC1,-5%,
COCC1CN(C)CC12CCN(C(=O)Cc1ccc(OC)c(Cl)c1)CC2 (stereo not drawn),i,
COc1cc(C)c2c(c1C)C[C@H](C(C)C(=O)NCc1ccco1)CC2 (stereo partly drawn),7.9µM*,nsP2 cell sec=-14%
O=C(c1ccc(Cl)cc1)N1CCC(N2CCOC2=O)CC1,-12%,
Cc1nc(C(C)Nc2ncnc3ccc(-c4ccc5c(c4)OCO5)cc23)cs1 (stereo not drawn),i,
COc1ccc(/C=C/C(=O)O[C@@H]2[C@@H](OC(C)=O)[C@@H](OC(C)=O)[C@H](O[C@H]3[C@@H]4C=CO[C@@H](O[C@@H]5O[C@H](CO)[C@@H](O)[C@H](O)[C@H]5O)[C@@H]4[C@@]4(CO)O[C@@H]34)O[C@H]2C)cc1O,6%[10 µM],
C=CCCCCCCCCC(=O)O,4.3µM*,nsP2 cell sec=-4%[17.6 µM];NSP2 full ctr=1.4µM*;Furin counter=?;nsP2 NS23 pep=?;Papain counter=?;nsP2pro confirm=2.2µM*;HCV NS3 4A cs=i
CN(C)Cc1nnc(C2CC(NC(=O)Cc3c(F)cccc3Cl)C2)n1C (stereo not drawn),-8%,
CCOC(=O)c1ccc(OCCN2C[C@H](O)[C@@H](O)[C@H](O)[C@H]2CO)cc1,?,nsP2 cell sec=-4%[17.6 µM];NSP2 full ctr=?;Furin counter=14µM*;nsP2 NS23 pep=-16%[17.2 µM];Papain counter=-14%[17.2 µM];nsP2pro confirm=?;HCV NS3 4A cs=i
COc1ccc(OC)c(NC(=O)CN2C(=O)c3ccccc3Sc3ccc(C(=O)N4CCCC4)cc32)c1,-5%,
CCCCN1C(=O)CC[C@H]2CN(C(=O)Cc3c[nH]c(=O)n(C)c3=O)CC[C@H]21,-1%,
COc1cccc(C(=O)Nc2ccc3nc(N4CCC(C)CC4)cc(C)c3c2)c1,8%,
CC(=O)NCCC(=O)N[C@@H](CCC(N)=O)C(=O)N[C@@H](CO)C(=O)N[C@@H](CCC(N)=O)C(=O)N[C@@H](CCC(N)=O)C(=O)N[C@H](C(=O)N[C@@H](Cc1ccccc1)C(=O)N[C@]1(C)CCCCCCC=CCCC[C@@](C)(C(=O)N[C@@H](CCC(N)=O)C(=O)N[C@@H](CC(N)=O)C(N)=O)NC(=O)[C@H](CC(C)C)NC(=O)[C@H](CC(C)C)NC(=O)[C@@H](CCCNC(=N)N)NC(=O)[C@H](Cc2c[nH]c3ccccc23)NC(=O)[C@H](CC(C)C)NC(=O)[C@H](CC(N)=O)NC1=O)[C@H](C)O,i,

# High-throughput results (PubChem)
